# ALR inh: inhibitors of human ALR sulfhydryl oxidase, primary screen, biochemical, H2O2 detection, HRP-luminol luminescence, single point | inhibition, % (concentration not given with the values) | AID 485317, 2010 | actives 3.8% (n = 290,000) | FAD-linked sulfhydryl oxidase ALR (Homo sapiens), P55789 | purified ALR, DTT oxidation;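 active = mean replicate inhibition above about 79%, with every replicate also reaching it, limit read from the data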
# PRMT1 inh: PRMT1 methyltransferase inhibitors, primary screen, biochemical, fluorescence polarization | recombinant PRMT1, activity-based probe fluorescence polarization | inhibition, % at 2.79 µM | actives 1.3% (n = 370,000) | AID 652257, 2013;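 active = inhibition above about 21% made by adding two undisclosed values, limit read from the data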
# Rtt109 HAT inh: inhibitors of C. albicans Rtt109/Vps75 HAT, primary screen, biochemical, ThioGlo CoA-SH fluorescence, plate reader. Histone acetyltransferase RTT109 (Candida albicans (strain SC5314 / ATCC MYA-2876)), …. purified Rtt109/Vps75, 4 h. inhibition, % at 34.9 µM. actives 0.16% (n = 330,000). AID 540336, 2011;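 active = inhibition of at least 50% in every replicate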
# LANA-H2B inh: blockers of LANA interaction with H2A/H2B – biochemical, FP readout, HTS, primary screen; cell-free LANA-H2A/H2B peptide, fluorescence polarization; inhibition, % (concentration not given with the values); actives 0.6% (n = 320,000); in the data active = inhibition mostly above about 10%, no sharp cut-off; inactive = mostly below about 6.7%
# ABHD5-PLIN5 inh: ABHD5-PLIN5 interaction inhibitors, primary screen, cell lysate, split luciferase complementation, luminescence | Split G. princeps luciferase complementation, 4 h | actives 0.78% (n = 360,000) | Perilipin-5 (Homo sapiens) + 1-acylglycerol-3-phosphate O-acyltransferase ABHD5 (Homo … | inhibition, % at 4 µM;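 active = inhibition above the mean inhibition across every tested compound plus 3 SD, cut at about 22% in these data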;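 also: 0% = DMSO only wells and the 100% control is not disclosed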
# rCAG RNA binder: binders of r(CAG) RNA repeats, primary screen, biochemical, fluorescence; r(CAG) RNA repeat, TO-PRO-1 dye displacement fluorescence; inhibition, % at 3 µM; actives 1.3% (n = 370,000); AID 651821, 2012;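 active = inhibition above the plate cutoff, the mean of all test compounds on that plate plus 3 SD, cut at about 35% in these data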;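 also: 0% = DMSO alone and 100% = 100 µM mitoxantrone as full dye displacement; higher means more dye released from RNA so lower well fluorescence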
# ABHD5-PLIN5 conf: ABHD5-PLIN5 interaction inhibitors, confirmation, biochemical, luminescence. shares compounds with ABHD5-PLIN5 inh. inhibition, % at 4 µM. actives 67% (n = 2,200); in the data active = inhibition above about 23%;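 also: 0% = DMSO vehicle wells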
# HNF4 split-luc: HNF4 dimerization inhibitors, counter-screen for ABHD5-PLIN5 interaction inhibitor project, biochemical, split-luciferase complementation, luminescence; AID 651674, 2012; shares compounds with ABHD5-PLIN5 inh; actives 77% (n = 2,200); inhibition, % at 4 µM;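 active = mean inhibition across replicate wells exceeding the computed hit threshold, cut at about 13% in these data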;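 also: light from luciferase halves that rejoin when HNF4 fusion proteins dimerize; 0% = DMSO only wells and the 100% control is not given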
# Starred values were filed as active, the others as inactive; ? = inconclusive; · = no result shown. An excerpt weighted towards active compounds, which were near 5.9% of everything screened.
SMILES,ALR inh,PRMT1 inh,Rtt109 HAT inh,LANA-H2B inh,ABHD5-PLIN5 inh,rCAG RNA binder,ABHD5-PLIN5 conf,HNF4 split-luc
CCCN(CC1CC1)C(=O)CNc1nnnn1-c1ccccc1,·,-3.0,·,·,·,3.0,·,·
O=C1Nc2ccccc2/C1=C/c1ccccc1Cl,·,-2.3,6.2,-1.5,26.9*,1.3,40.2*,26.1*
COc1cc(NC(=O)C(OC(=O)CNC(=O)c2ccccc2)c2ccccc2)cc(C(F)(F)F)c1 (stereo not drawn),·,-1.2,·,·,·,·,·,·
CC(C)C(=O)N1CCC1(C)C(=O)Nc1ccc(-n2cccc2)cc1 (stereo not drawn),·,3.3,·,·,-1.7,0.4,·,·
CCCC(=O)NC(c1ccco1)c1cc([N+](=O)[O-])c2cccnc2c1O (stereo not drawn),3.3,17.7,-3.8,-1.1,35.0*,15.2,16.7,24.4*
Cc1ccc(C(=O)NCc2ccco2)cc1S(=O)(=O)N1CCCCC1,-1.4,10.7,10.5,-0.4,26.1*,7.7,12.7,7.6
CCOC(=O)[C@@H](NC(=O)CC[C@H]1O[C@@H](n2cc(C)c(=O)[nH]c2=O)C[C@@H]1O)C(C)C,·,3.3,·,·,-1.1,-1.0,·,·
CC(C)(C)OC(=O)NCCc1nc(NC(=O)OCc2ccccc2)sc1C(=O)O,·,1.1,·,·,-8.4,10.2,·,·
O=C(Nc1ccc(F)cc1)N[C@@H]1C[C@@H]2O[C@H](CO)CC[C@@H]2O[C@@H]1CCc1ccc(C2=CCCC2)cc1,·,1.9,·,·,·,4.2,·,·
Cc1cccc(C)c1NC(=O)C(c1ccccc1)N1CCC(Cc2ccccc2)CC1 (stereo not drawn),·,0.8,·,·,-4.2,3.7,·,·
O=C(NCc1ccccc1)C(C1CC1)n1c(=O)c(-c2ccco2)nc2ccccc21 (stereo not drawn),·,12.6,·,·,38.2*,21.4,37.4*,12.9*
O=[N+]([O-])c1cc(C(F)(F)F)cc([N+](=O)[O-])c1Sc1n[nH]c(C(F)(F)F)n1,-9.6,20.1,-5.1,-1.8,45.2*,3.7,75.3*,56.3*
CC(C)c1ccc(C2C3=C(CC(C)(C)CC3=O)NC3=C2C(=O)c2ccccc23)cc1 (stereo not drawn),-5.0,16.9,16.0,-2.1,29.3*,11.1,42.5*,62.7*
CCOc1ccc(-c2nc(CSCC(=O)NC3CCN(Cc4ccccc4)CC3)c(C)o2)cc1,·,-0.7,·,·,-3.6,-1.4,·,·
C=CCN(CC=C)Cc1c(O)ccc2c1oc(=O)c1ccccc12,25.7,4.4,-9.5,2.4,68.0*,7.5,14.3,16.7*
Cc1ccc(C2Nc3ccc4ccccc4c3C3=C2C(=O)CC(C)(C)C3)o1 (stereo not drawn),·,·,-4.5,-0.2,29.6*,·,4.1,7.3
Cc1ccc(NC(=O)CN2C(=O)S/C(=C\c3cccn3-c3cccc(C(=O)O)c3)C2=O)cc1C,8.1,-1.9,-7.9,11.0,0.1,7.4,·,·
CCCCn1nnnc1C(c1ccccc1)N1CCN(c2cccc(C)c2C)CC1 (stereo not drawn),·,-0.7,·,·,-6.7,4.2,·,·
CCCNC(=O)c1nnsc1S(=O)(=O)c1ccc(Cl)cc1,·,78.3*,?,·,76.9*,-2.3,80.1*,108.1*
O=C1CC(SC(=NCc2ccc3c(c2)OCO3)Nc2ccccc2)C(=O)N1c1ccccc1 (stereo not drawn),-3.8,3.6,-3.2,-3.9,0.1,3.2,·,·
COc1cccc(C(O)c2nc(-c3ccc(Cl)cc3)cs2)c1 (stereo not drawn),·,0.2,·,·,0.5,2.5,·,·
